According to PubChem BioAssay AID1851 (National Center for Advancing Translational Sciences (NCATS), 2009):
Out of some 16,000 compounds screened, about 5,100 (32%) were called active. Another 25% or so got no clear call; they are omitted. This is one part of the list. Values without a mark were called inactive. The call rests on the fitted dose curve; in most records, active means well fitted curve in the direction sought with a large enough effect; inconclusive means small, poorly fitted or top-dose-only effect, or effect the other way; inactive means no such curve, though single readings can be large or run the other way.

The compounds below were run against Cytochrome P450 3A4 (Homo sapiens) (UniProt P08684) (assay: Cytochrome panel assay with activity outcomes). Details: recombinant CYP, pro-luciferin dealkylation, luminescence, p450-cyp3a4; series mostly up to 57.1 µM; activity, negative = inhibition: at the top concentration.
On the % scale 0 is the no-effect control and ±100 the full control effect.

Cytochrome P450 3A4 (Homo sapiens), sequence (P08684 whole entry, looked up): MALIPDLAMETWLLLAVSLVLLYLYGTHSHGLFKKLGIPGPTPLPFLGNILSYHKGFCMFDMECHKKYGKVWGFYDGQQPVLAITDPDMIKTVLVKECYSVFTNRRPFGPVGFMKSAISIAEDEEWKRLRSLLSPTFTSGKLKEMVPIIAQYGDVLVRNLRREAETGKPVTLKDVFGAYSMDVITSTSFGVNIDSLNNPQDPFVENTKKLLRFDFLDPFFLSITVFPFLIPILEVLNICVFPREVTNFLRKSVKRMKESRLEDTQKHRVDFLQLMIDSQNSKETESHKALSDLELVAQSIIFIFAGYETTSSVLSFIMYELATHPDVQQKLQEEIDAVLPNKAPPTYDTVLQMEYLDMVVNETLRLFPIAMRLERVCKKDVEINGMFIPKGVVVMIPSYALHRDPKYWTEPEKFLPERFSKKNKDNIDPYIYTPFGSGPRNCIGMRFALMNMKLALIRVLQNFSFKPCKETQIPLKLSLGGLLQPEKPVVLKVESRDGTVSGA

With COC(=O)[C@@]1(Cc2ccc(F)cc2)[C@H]2c3cc(C(=O)N4CCCC4)n(CCc4ccc(O)c(O)c4)c3C[C@H]2CN1C(=O)c1ccccc1 as the compound, how does the AC50 read?
Its AC50 is 2.51 µM (active).

Which AC50 does the source give for C=CC[C@@H]1C=C[C@H](O/N=C\[C@@H](C)[C@H](OCc2ccccc2)C(C)C)[C@H](CO)O1 here?
Its AC50 is 3.98 µM (active).

With CCOc1ccccc1OCCOc1ccc(F)cc1 as the compound, how does the “activity, negative = inhibition” value read?
Its value is -15%.

How did the “activity, negative = inhibition” value turn out when CC(C)(C)c1ccc(OC(=O)Cn2c(C(F)(F)F)nc3ccccc32)cc1 was run?
The value was 23%.

Which AC50 does the source give for CCCCNC(=O)C1C2C=CC3(CN(Cc4ccccc4Cl)C(=O)C13)O2 (centres undefined) here?
Its AC50 is 3.98 µM (active).

C/C(CC(=O)Nc1ccccn1)=N\NC(=O)C(=O)Nc1cccc(Cl)c1C was tested. Which activity, negative = inhibition did it give?
The activity, negative = inhibition was 16.1% [at 2.29 µM].

CCCCCCCCCCCCCCCCCC(=O)NC[C@@H](COP(=O)([O-])OCC[N+](C)(C)C)OCC was tested. Which AC50 did it give?
The AC50 was 31.6 µM (active).

Which AC50 does the source give for COc1ccccc1CNC(=O)C1CCN(S(=O)(=O)N2CC(C)CC(C)C2)CC1 (centres undefined) here?
The AC50 was 11.2 µM (active).

With COc1cccc(Nc2ncc(C(=O)O)c3ccccc23)c1 as the compound, how does the “activity, negative = inhibition” value read?
Its value is -10.1%.

For CC(C)(C)N1C(=O)[C@H]2[C@H]3[C@H](O)[C@H](O)C/C(=N/NC(=O)OCc4ccccc4)[C@H]3CC[C@@H]2C1=O, which activity, negative = inhibition is on record?
The activity, negative = inhibition was -22.6% [at 11.4 µM].

Which “activity, negative = inhibition” value does the source give for CCOC(=O)c1cnn(-c2nc(-c3cccc(F)c3)cs2)c1C(F)(F)F here?
Its value is 29.3%.

For Cc1cc(C)n(-c2nc(Nc3ccccc3C)nc(-n3nc(C)cc3C)n2)n1, which AC50 is on record?
The AC50 was 7.94 µM (active).

Which AC50 does the source give for COc1ccc(CNc2ccnc(-c3cccc(C#N)c3)n2)c(OC)c1 here?
The AC50 was 2 µM (active).

With CCC(=O)c1ccc(OCC(O)CN(CCc2ccccc2)Cc2ccccc2)cc1 (centres undefined) as the compound, how does the “activity, negative = inhibition” value read?
Its value is -6.18%.

For Cc1ccccc1-c1nccc(NCc2cccnc2)n1, which AC50 is on record?
Its AC50 is 3.98 µM (active).

For Cc1ccc(-c2nc3ccccc3o2)cc1NC(=O)Cc1cccs1, which “activity, negative = inhibition” value is on record?
The value was 28.9%.

How did the AC50 turn out when COc1ccccc1CN1CC[C@@]2(CCCN(C(=O)c3c(C)noc3C)C2)C1 was run?
Its AC50 is 1.58 µM (active).

O=C(/C=C\c1ccccc1)c1ccccc1O was tested. Which activity, negative = inhibition did it give?
The activity, negative = inhibition was -15.8% [at 11.4 µM].

For CCN(CC)CCOC(=O)C1(c2ccc([N+](=O)[O-])cc2)CCCC1, which activity, negative = inhibition is on record?
Its activity, negative = inhibition is -25.9% [at 25.6 µM].

CC(C)(C)COS(=O)OCC(C)(C)C was tested. Which activity, negative = inhibition did it give?
Its activity, negative = inhibition is -4.89% [at 11.4 µM].

How did the activity, negative = inhibition turn out when Clc1ccccc1NN(Cc1ccccn1)c1ccccc1Cl was run?
Its activity, negative = inhibition is -2.68% [at 11.4 µM].

O=C(O)c1cc(C(=O)O)nc(C(=O)O)c1 was tested. Which activity, negative = inhibition did it give?
Its activity, negative = inhibition is -8.29% [at 11.4 µM].

Which AC50 does the source give for COC(=O)COc1cccc(NC(=O)c2ccc(C)cc2)c1 here?
The AC50 was 17.8 µM (active).

O=C(NCc1ccco1)c1ccc2c(=O)n(-c3ccccc3)c(=S)[nH]c2c1 was tested. Which “activity, negative = inhibition” value did it give?
Its value is -4.58%.

With COc1ccc(Nc2cc(C(=O)NCCCN3CCN(C)CC3)c3ccccc3n2)cc1 as the compound, how does the AC50 read?
The AC50 was “inactive”.

Which activity, negative = inhibition does the source give for O=C(Nc1ccccc1-c1nc2ccccc2[nH]1)c1ccc(S(=O)(=O)N2CCCCC2)cc1 here?
Its activity, negative = inhibition is -23.2% [at 2.29 µM].

With O=C(Nc1ccccc1Cl)c1ccn[nH]1 as the compound, how does the “activity, negative = inhibition” value read?
The value was 11.2%.

Which AC50 does the source give for COCCn1c(=O)cnc2cnc(Nc3cccc(OC)c3)nc21 here?
The AC50 was 15.8 µM (active).

For Cc1cc(=O)oc(C)c1C(=O)Nc1ccc(Cl)cn1, which activity, negative = inhibition is on record?
Its activity, negative = inhibition is -3.08% [at 2.29 µM].

How did the AC50 turn out when CC(=O)NCCn1c(SCC(=O)NCc2ccco2)nc2ccccc2c1=O was run?
The AC50 was 15.8 µM (active).

With CCCCC1CC(/C(C)=N/NC(N)=O)OC1=O (centres undefined) as the compound, how does the “activity, negative = inhibition” value read?
The value was 8.73%.

How did the “activity, negative = inhibition” value turn out when N#Cc1ccc(CN2CC3(CCN(C(=O)c4cc(C(F)(F)F)cc(C(F)(F)F)c4)CC3)C2)cc1 was run?
Its value is -22.2%.

For CO[C@H]1COC(=O)C/C=C\[C@H](C)COC(=O)[C@@H](C)NC(=O)C/C=C\[C@@H]1C, which activity, negative = inhibition is on record?
Its activity, negative = inhibition is -29.4% [at 11.4 µM].

With O=[N+]([O-])c1ccc2nc(-c3ccccc3)n(OCc3ccc(Cl)cc3)c2c1 as the compound, how does the “activity, negative = inhibition” value read?
The value was 1.45%.

How did the activity, negative = inhibition turn out when CO/N=C(\C)CCN1CCCc2nc(C)c(C)cc21 was run?
Its activity, negative = inhibition is -26.4% [at 11.4 µM].

CC[C@H](C)C(=O)O[C@H]1CCC=C2C=C[C@H](C)[C@H](CC[C@@H]3C[C@H](O)CC(=O)O3)[C@H]21 was tested. Which AC50 did it give?
Its AC50 is 12.6 µM (active).

How did the AC50 turn out when CC(C)NC[C@H](O)c1ccc2ccccc2c1 was run?
Its AC50 is “inactive”.

How did the “activity, negative = inhibition” value turn out when O=C(Oc1oc(-c2ccco2)nc1C=Nc1ccc(Cl)cc1)c1ccco1 was run?
Its value is 0.287%.

COC(=O)C/C=C\[C@@H](C)[C@@H](/C=N\OCC[C@H]1C=C[C@H](OC(C)=O)[C@@H](COC(C)=O)O1)NS(=O)(=O)c1ccc(C)cc1 was tested. Which AC50 did it give?
The AC50 was 3.98 µM (active).

CCc1ccc(OCC(=O)OC2CCS(=O)(=O)C2)cc1 (centres undefined) was tested. Which “activity, negative = inhibition” value did it give?
Its value is 9.21%.

Cc1ccc(-c2c3c(nc4sc(C(N)=O)c(N)c24)CCC3)cc1 was tested. Which activity, negative = inhibition did it give?
The activity, negative = inhibition was 0.806% [at 2.29 µM].

With Cn1nc(-c2ccc(N3CCOCC3)c(NS(=O)(=O)c3ccc(Cl)cc3)c2)c2ccccc2c1=O as the compound, how does the AC50 read?
The AC50 was 1.41 µM (active).

With CCCCNC(=O)Cc1coc2ccc3ccccc3c12 as the compound, how does the AC50 read?
Its AC50 is 4.47 µM (active).

How did the activity, negative = inhibition turn out when COc1ccc(CN(CCN(C)C)c2ccccn2)cc1 was run?
The activity, negative = inhibition was -5.75% [at 25.6 µM].
